An excerpt weighted towards active compounds, which were near 8% of everything screened.
SW480 rereplic – inducers of DNA re-replication in SW480 colon cancer cells | SW480 DNA re-replication, Hoechst DNA content imaging, 48 h | Potency, µM (top dose mostly 46.1 µM), inactives show at the highest dose re-replication activation, hits mostly activators | 340,000 tested, 1.8% active; further: % of control where 0% means no effect; nearly all actives have a fitted effect of over 55% in size
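250 cells/well; 23 nL cpd via pin tool; 48 hr, 37 C, 5% CO2; Hoechst 40 min; imager read of total nuclear intensity, ex 405/em 500-530 nm.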
HT1080-NT tox – kills 2HG-producing HT-1080-NT fibrosarcoma cells; 360,000 tested, 1.6% active; HT-1080-NT fibrosarcoma viability, CellTiter-Glo ATP luminescence, 48 h; Potency, µM (doses to about 46.1 µM), without a hit: at the highest dose activity, negative = less viability, most hits filed as cytotoxic;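 further: NT is the 2HG producing partner of a matched IDH1 knockdown line; 0% = DMSO-treated cells and -100% = media-only wells without cells; nearly all actives have a fitted effect of over 55% in size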
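Compounds were tested in concentration-response format on HT-1080-NT cells for 48 hours at 37 degrees C. Cell viability came from CellTiter-Glo luminescence; curves were classified by r2, response magnitude and activity.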
KB-3-1 tox – kills parental KB-3-1 adenocarcinoma cells. KB-3-1 viability, CellTiter-Glo ATP luminescence, 72 h. Potency, µM (top dose mostly 46.1 µM), most hits filed as cytotoxic. 400,000 tested, 1.4% active. AID 1347075; further: on the % scale 0 is the no-effect control and ±100 the full control effect; nearly all actives have a fitted effect of over 60% in size
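Luminescent ATP read-out (CellTiter-Glo) measures survival of drug-naive KB-3-1 cells after 72 h compound exposure at 37 °C. Titration series was screened from lowest to highest concentration, with DMSO vehicle plates as background controls.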
KB-V1 MDR tox – KB-V1 MDR subline cytotoxicity | KB-V1 MDR cells viability, CellTiter-Glo, 72 h | Potency, µM (doses to about 46.1 µM), most hits filed as cytotoxic | 400,000 tested, 3.4% active; further: on the % scale 0 is the no-effect control and ±100 the full control effect; nearly all actives have a fitted effect of over 60% in size
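Readout: CellTiter-Glo luminescence, 10 min after addition. Cells: KB-V1 MDR subline, 72 h at 37 degrees C with compound. Analysis: corrected, normalized data fitted to concentration-effect curves.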
MCF10A rerep – induces DNA re-replication in MCF 10a normal breast cells; MCF 10A DNA re-replication, Hoechst nuclear intensity, 48 h; Potency, µM (series often up to 46.1 µM), inactives show at the top dose activity, positive = re-replication, hits mostly activators; 350,000 tested, 2.9% active; further: % of control where 0% means no effect; nearly all actives have a fitted effect of over 50% in size
HT1080 IDH1KD tx – toxicity to HT-1080 IDH1 knockdown cells (counter line) | Potency, µM (titrated, usually from 46.1 µM), for the others: at the highest dose activity, negative = toxicity, usual class: cytotoxic | HT-1080 IDH1 knockdown viability, ATP luminescence, 48 h | 360,000 tested, 2% active;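 further: 0% = DMSO wells and -100% = cell-free medium wells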
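HT-1080-IDH1KD cells (IDH1 knocked down), 750/well in RPMI with 5% FBS, treated with compound 48 h at 37 degrees C. Viability by CellTiter-Glo luminescence, normalised to DMSO and no-cell wells; concentration-response curves classed.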
* = called active by the depositor; i = inactive; u = inconclusive; x = no result given; [ ] = dose if it differs, or a comment. The call rests on the fitted dose curve; in most records, active means well fitted curve in the direction sought with a large enough effect; inconclusive means small, poorly fitted or top-dose-only effect, or another doubt; inactive means no such curve, though single readings can be large; an effect the other way counts as inactive or inconclusive. Potency means the concentration at half of the fitted maximal effect.

SMILES | SW480 rereplic | HT1080-NT tox | KB-3-1 tox | KB-V1 MDR tox | MCF10A rerep | HT1080 IDH1KD tx
Nc1nc(Nc2ccccc2F)sc1C(=O)c1ccccc1 | u | -10% | 10µM* | i | u | -27%
Cc1ccc(-c2nnc3n2N=C(c2ccc(Br)cc2)CS3)cc1 | -8% | -9% | i | i | 0% | 0%
CCC(=O)Nc1cc(-c2nn3c(C)nnc3s2)ccc1C | -6% | 12% | i | i | 0% | 16%
CNC(=S)N/N=C/c1cn(Cc2ccc(F)cc2)c2ccccc12 | 0% | -27% | u | 15µM* | u | -28%
COc1ccc(CN(C)C[C@@H]2OCCCC[C@@H](C)Oc3ccc(N(C)C)cc3C(=O)N([C@H](C)CO)C[C@@H]2C)cc1 | x | -10% | i | i | x | -5%
CCC(C)N(CCNC(=O)CC1Oc2ccccc2NC1=O)C1CCCCC1 (configuration not stated) | 0% | -10% | i | i | 2% | 1%
CCN(CC(=O)Nc1cc(Cl)ccc1Cl)C(=O)c1ccc(-n2cccn2)cc1 | -3% | -1% | i | i | -6% | 3%
COc1ccc(N2CCN(C(=S)Nc3cccc(C)c3)CC2)cc1 | 0% | 7% | i | i | -9% | 0%
FC(F)Sc1ccc(-n2cc(-c3ccccc3)[n+]3c2CCC3)cc1 | 6% | -2% | 15µM* | i | 25% | -25%
O=C(NC1=NCCS1)c1cccc(N2C(=O)c3ccccc3C2=O)c1 | -40% | 12% | i | u | 6.5µM* | 9%
Cc1cc2c(cc(C(=O)OCC(=O)NC3CCCCC3)n2C)o1 | u | -19% | i | u | 26µM* | -15%
COc1ccc(-c2cnc(C(N)=O)c(=O)[nH]2)cc1 | x | 8% | i | i | x | -1%
COc1cccc(CN(C)CC(=O)Nc2cccc(C(F)(F)F)c2)c1OC | -1% | -24% | i | u | 4% | -16%
Cc1cccn2c(=O)c3cc(C(=O)NC4CCCCC4)n(C)c3nc12 | u | 20% | u | u | u | 3%
COc1cccc(CNC(=S)Nc2ccc3c(c2)c(=O)n(C)n3Cc2ccc(F)cc2)c1 | x | u | i | i | x | 0%
COc1cccc2c1C(=O)C=C(C)C2=O | u | 18µM* | u | u | 23µM* | u
CCc1ccc(N(C(C)=O)C2C=CS(=O)(=O)C2)cc1 (configuration not stated) | 0% | -4% | i | i | 7% | 0%
COc1ccccc1NC(=O)Cn1nnc(C(=O)NCCc2ccccc2)c1N | u | -9% | i | i | 28% | u
Cc1cccc2[nH]c3c(N4CCN(C(=O)c5ccco5)CC4)ncnc3c12 | -5% | 0% | i | u | 5% | -1%
CC(NCCC(c1ccccc1)c1ccccc1)c1ccccc1 (configuration not stated) | 7.3µM* | u | i | u | u | u
O=C(N/N=C/c1ccc2c(c1)OCO2)c1cccs1 | -4% | u | u | i | 11% | u
C(=N\Nc1nc2ccccc2[nH]1)/c1ccc2ncccc2c1 | -51% | 0.65µM* | 1µM* | u | u | 0.73µM*
Cc1onc(-c2ccccc2Cl)c1C(=O)N1CCCC1 | 30% | -2% | i | i | -1% | -5%
COC(=O)c1ccc(Cl)cc1NC(=O)Nc1nnc(N(C)C2CCCCC2)s1 | x | x | i | i | x | x
O=C(c1c(F)cccc1F)N1CCCC(c2nc(-c3cccs3)no2)C1 (configuration not stated) | -4% | -16% | i | i | 21% | -16%
SMILES | SW480 rereplic | HT1080-NT tox | KB-3-1 tox | KB-V1 MDR tox | MCF10A rerep | HT1080 IDH1KD tx
CC(NC(=O)c1cccnc1)C(=O)O (configuration not stated) | 1µM* | -3% | i | i | -9% | -2%
CC1CCc2cccc3c2N1c1cc(C#N)c(C#N)cc1O3 (configuration not stated) | 21% | 10%[9.24 µM] | 7.3µM* | u | u | -1%
C#C[C@]1(O)CCC2C3CCC4=CC(=O)CC[C@@H]4C3CC[C@@]21C (some centres not stated) | -6% | 12% | u | 2.9µM* | -4% | 0%
NS(=O)(=O)c1ccc(NC(=O)Nc2ccccc2)cc1 | -6% | 3% | i | i | -36% | 4%
COc1ccc(C(=O)c2coc3ccc(OC(C)=O)cc23)cc1 | -2% | -4% | i | i | -9% | -9%
CC(C)(C)n1nnnc1C(c1ccccc1)N1CCN(c2c(Cl)cncc2Cl)CC1 (configuration not stated) | x | 12% | u | u | x | 13%
CCOC(=O)c1c(C)n(C)c2ccc(O)c(CN(C)C)c12 | 0% | -17% | u | i | u | -14%
CCc1c(-c2ccc(OC)cc2)ncn1Cc1cccc(-c2ccccc2)c1 | x | u | u | 16µM* | x | u
Cc1c(/C=N/NC(=O)C(NC(=O)c2ccc3c(c2)OCO3)C(C)C)c2ccccc2n1C (configuration not stated) | u | -8% | i | 18µM* | -75% | -6%
O=C(NCc1ccccc1)c1ccc(CS(=O)(=O)Cc2ccccc2F)o1 | -21% | 16% | i | 16µM* | -3% | 12%
COC(=O)c1cc2c(s1)-c1cc(F)ccc1OC2 | -6% | 3% | i | i | u | 3%
C=CCN(c1ccccc1OC)S(=O)(=O)c1cccc(C(=O)OCC(=O)c2c[nH]c3ccccc23)c1 | u | 1% | u | 12µM* | -41% | -13%
Cc1ccc(S(=O)(=O)NCC(=O)N(CC(=O)NC2CCCC2)CC2CCCO2)cc1 (configuration not stated) | 9% | 14% | i | i | -1% | 18%
O=C(NNCC(O)COc1ccccc1)c1ccccc1 (configuration not stated) | 1% | 4% | i | i | -1% | 17%
CCn1c(SCC(=O)N2CCCCC2C)nc2ccsc2c1=O (configuration not stated) | 0% | 5% | i | i | -7% | -21%
Cc1ccc(-c2noc(CCC(=O)NCCCN3CCN(c4ccc(F)cc4)CC3)n2)cc1 | u | 23µM* | u | 13µM* | 7% | -12%[9.24 µM]
Cc1cccc2[nH]c3c(N4CCC5(CC4)OCCO5)ncnc3c12 | u | u | i | u | u | 18µM*
CCOc1cc(/C=N/Nc2nnc(C)n2N)ccc1O | 7% | u | i | i | u | 23µM*
O=C(Cn1c(=O)cnc2ccccc21)NCC(=O)Nc1ccc(F)c(F)c1 | -10% | 4% | i | i | -1% | -1%

Screens from PubChem.
